Source: PubChem (several laboratories)
An excerpt weighted towards active compounds, which were near 28% of everything screened.
CYP2C9 inh: inhibitors of human CYP2C9; P11712; CYP2C9 Supersomes, luciferin-H conversion, luminescence; inhibition, % at 5 µM; 96,000 compounds, 20% hits;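 active = blocking of liver enzyme CYP2C9 beyond about 50% at 5 µM, limit read from the data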
CYP2C9 act: CYP2C9 (human) activation | P11712 | recombinant CYP2C9, luciferin-H conversion, luminescence; hits give high values; factor 1 = untreated enzyme, 0 = blocked | activation factor at 5 µM | 96,000 compounds, 1.4% hits | AID 1024;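 active = activation factor of 2 or more for CYP2C9 at a 5 µM dose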
CYP2C19 activ: cytochrome P450 2C19 (human) activation; activation factor at 5 µM; 96,000 tested, under 10 active; AID 1025; recombinant CYP2C19, luciferin-H EGE luminescence; hits give high values; 0 = fully inhibited enzyme, 1 = untreated enzyme; P33261;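 active = activation factor of at least 2 at 5 µM in the primary screen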
Target sequence (P33261 whole entry, looked up): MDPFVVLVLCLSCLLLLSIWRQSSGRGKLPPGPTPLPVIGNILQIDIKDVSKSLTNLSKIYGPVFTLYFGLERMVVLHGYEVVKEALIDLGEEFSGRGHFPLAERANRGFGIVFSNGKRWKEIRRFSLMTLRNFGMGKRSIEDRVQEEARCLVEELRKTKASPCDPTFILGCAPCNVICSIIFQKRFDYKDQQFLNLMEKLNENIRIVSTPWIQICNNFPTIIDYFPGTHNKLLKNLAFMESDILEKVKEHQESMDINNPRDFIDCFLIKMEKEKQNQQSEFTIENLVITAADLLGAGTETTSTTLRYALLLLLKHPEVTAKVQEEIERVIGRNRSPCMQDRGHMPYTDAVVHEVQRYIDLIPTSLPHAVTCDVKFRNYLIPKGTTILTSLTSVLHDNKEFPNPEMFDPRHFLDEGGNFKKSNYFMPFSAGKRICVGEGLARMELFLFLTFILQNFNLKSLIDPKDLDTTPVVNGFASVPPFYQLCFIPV
DAT uptake mod: human DAT dopamine uptake with cocaine, either direction. LLC-PK1 hDAT cells, [14C]-dopamine uptake with cocaine IC80; actives deviate in either direction. B-score at 10 µM. 110,000 compounds, 1.3% hits. AID 449768;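 active = Z score or B-score, a plate-position-corrected score, falls beyond the plate's 99.7% confidence bounds, in either direction; inactive = both scores lie inside the 99.7% bounds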
CYP2C19 inhib: blocks human cytochrome P450 2C19; P33261; 96,000 compounds, 21% hits; inhibition, % at 5 µM; AID 778; CYP2C19 Supersomes, luciferin-H EGE luminescence, 30 min;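 active = CYP2C19 inhibition above a set limit at 5 µM in the primary screen, cut at about 50% in these data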
D1 allo mod: allosterically modulates the human D1 dopamine receptor; 58,000 compounds, 5.9% hits; HEK293 D1, CRE-luciferase, dopamine EC30 potentiation; actives deviate in either direction; B-score at 10 µM; P21728;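 active = luminescence count or its row- and column-corrected plate score outside the 99.7% band of the plate's sample wells, on either side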
Hits are given with their value; – = inactive; · = not tested or not shown.

SMILES	CYP2C9 inh	CYP2C9 act	CYP2C19 activ	DAT uptake mod	CYP2C19 inhib	D1 allo mod
O=C(COc1ccccc1-c1ccccc1)N/N=C/c1cccc2ccccc12	–	–	–	–	–	·
O=C(NCc1cccs1)[C@@H]1CSC2c3ccccc3C(=O)N21 (stereo not given in full)	72	–	–	–	75	–
CC(=O)c1ccc2c(c1)C1C=CCC1C(c1ccncc1)N2 (stereo not given)	90	–	–	–	92	·
Cc1ccc(C(=O)Nc2nc(=O)n(C(=O)c3ccccc3Cl)s2)cc1	93.5	–	–	–	65.7	·
Cc1ccc(NC(=O)N2CCCC2C(=O)Nc2ccc(-n3cnnn3)c(C)c2)cc1 (stereo not given)	·	·	·	–	·	·
CCN(CC)C(=O)Oc1ccc(NC(C)=O)cc1	–	–	–	–	–	–
COc1ccc(CCNC(=O)Cn2nnc(-c3cccc(OC)c3OC)n2)cc1OC	–	–	–	–	–	–
Cc1csc(NC(=O)CCCSc2nc3ccccc3s2)n1	52	–	–	–	88	–
CCNc1nc2nonc2nc1NCC	–	2.6	–	–	–	–
COc1ccc(N2CCN(C(=O)c3cc4c(-c5ccc(Cl)cc5)nn(C)c4s3)CC2)cc1	64.0	–	–	–	–	–
O=C(c1nn2cccnc2c1Cl)N1CCN(c2ccccc2)CC1	·	·	·	–	·	·
COc1cc(C(=O)Nc2ccccc2N2CCN(S(C)(=O)=O)CC2)cc(OC)c1OC	79	–	–	–	–	–
Fc1ccc(-n2nnnc2-c2cnc(-c3cccs3)nc2C(F)(F)F)cc1	86	–	–	–	–	·
CNC(=O)COC(=O)c1ccccc1Oc1ccccc1	–	–	–	–	–	·
Cc1c(C(=O)/C=C/c2cccs2)oc2ccc(F)cc12	–	–	–	–	–	·
Cc1cccc(NS(=O)(=O)c2cccs2)n1	–	–	–	–	–	–
NC(=O)c1nsc(C(=O)N(CC(=O)NCc2ccc3c(c2)OCO3)C2CCCCC2)c1N	–	–	–	–	86	–
CN(C)S(=O)(=O)N(Cc1ccc(Br)cc1)c1ccccc1	–	–	–	–	86	–
CCCCC(=O)N/N=C/c1ccc(Sc2cccc3cccnc23)o1	57.4	–	–	–	–	·
COc1cc(C)c(C(C)C)cc1S(=O)(=O)N1CCN(C)CC1	–	–	–	–	–	–
Cc1ccc(C2c3c(oc4cc(C)c(C)cc4c3=O)C(=O)N2CCCN2CCOCC2)cc1 (stereo not given)	–	–	–	–	–	–
CN1CCN(/C=N/c2c(C#N)cnn2Cc2ccccc2)CC1	–	–	–	–	–	–
CCOc1ccc(NC(=O)CCNS(=O)(=O)c2cccs2)cc1	–	–	–	–	65.7	·
O=C(CN1CCN(S(=O)(=O)c2ccccc2)CC1)NC(=O)NCc1ccccc1	62	–	–	–	–	·
COc1ccc(CNC(=O)C(=O)NCC2OCCN2S(=O)(=O)c2ccc3c(c2)OCCO3)cc1 (stereo not given)	·	·	·	–	·	·
SMILES	CYP2C9 inh	CYP2C9 act	CYP2C19 activ	DAT uptake mod	CYP2C19 inhib	D1 allo mod
O=C(C1CCCN(S(=O)(=O)Cc2ccccc2)C1)N1CCc2ccccc21 (stereo not given)	–	–	–	–	–	–
COc1ccccc1CN(C)C(=O)C1COc2ccccc2O1 (stereo not given)	–	–	–	–	98	–
CNC(=O)CN1C(=O)NC2(CCc3ccccc32)C1=O (stereo not given)	–	–	–	–	–	·
CCc1ccc2[nH]c(=O)c(CN(CCCN3CCOCC3)C(=O)Nc3cccc(Cl)c3)cc2c1	–	–	–	3.3	–	–
O=C(NCC(=O)N(c1ccccc1)C(C(=O)NC1CCCCC1)c1ccncc1)c1ccco1 (stereo not given)	–	–	–	–	–	·
Cc1onc(-c2c(Cl)cccc2Cl)c1C(=O)NCC1CCCO1 (stereo not given)	–	–	–	–	–	–
CCOc1ccc2nc(NC(=O)Cn3cnc4c3c(=O)n(C)c(=O)n4C)sc2c1	–	–	–	–	69	–
COc1ccc(CNC(=O)COC(=O)c2n[nH]c3ccccc23)cc1OC	·	·	·	–	·	–
CCN(CC)CCCN1C(=O)c2oc3ccccc3c(=O)c2C1c1cccs1 (stereo not given)	–	–	–	–	–	·
COC(=O)C(C(=O)OC)C(C)C(C(=O)OC)C(=O)OC	–	–	–	–	–	·
N#Cc1nc(-c2ccco2)oc1NCCCn1ccnc1	84.1	–	–	–	86.1	–
Cc1noc(C)c1COc1ccc(C(=O)OCC(=O)N2CC3(C)CC2CC(C)(C)C3)cc1 (stereo not given)	52.9	–	–	–	63.5	–
COc1ccc(C2/C(=C(/O)c3ccccc3)C(=O)C(=O)N2CCN2CCOCC2)c(OC)c1 (stereo not given)	–	–	–	–	–	–
Cc1noc(C)c1COc1ccc(C(=O)OCC(=O)NC(=O)C2COc3ccccc3O2)cc1 (stereo not given)	–	–	–	–	–	–
CCOC(=O)C(=O)Nc1ccccc1C(=O)Nc1ccc(OC)cc1	52	–	–	–	–	·
CCNc1nc(NC(C)C)nc(N(C#N)CCOc2ccccc2)n1	–	–	–	–	60	·
CC(=O)N1CN(S(=O)(=O)c2ccc(C)cc2)CC1C (stereo not given)	–	–	–	–	–	·
O=C(Cn1c(=O)n(Cc2ccco2)c(=O)c2c3c(sc21)CCCCC3)c1ccccc1	53	–	–	–	–	·
Cc1cc(C)nc(NS(=O)(=O)c2ccc(N3C(=O)C4CC=C(Cl)CC4C3=O)cc2)n1 (stereo not given)	–	–	–	–	–	–
Cc1ccc(S(=O)(=O)NCc2nnc(SCC(=O)Nc3cccc(C)c3C)n2C)cc1	–	–	–	–	–	·
COc1cc(/C=c2\sc3nc(-c4ccncc4)nn3c2=O)ccc1OC(C)=O	76	–	–	·	60	–
Cc1cc(C)n(Cc2ccc(NC(=O)c3ccc(COc4ccccc4Br)cc3)cc2)n1	76.8	–	–	·	–	·
CC(Cc1ccccc1)C(=O)NCc1nc2ccccc2s1 (stereo not given)	·	·	·	–	·	·
O=C(O)CNC(=O)c1ccccc1NC(=O)c1ccco1	–	–	–	–	–	–
CCCCNC(=O)OCC(CC)NC(=O)OCC(C)C (stereo not given)	–	–	–	–	–	·
SMILES	CYP2C9 inh	CYP2C9 act	CYP2C19 activ	DAT uptake mod	CYP2C19 inhib	D1 allo mod
COc1cccc(-c2csc(N3CCN(C(=S)Nc4ccccc4OC)CC3)n2)c1	–	–	–	–	70	·
CCCCNC(=O)c1ccc(CNc2c(N3CCC(C(=O)OCC)CC3)c(=O)c2=O)cc1	·	·	·	–	·	·
COCCN1C(=O)c2ccccc2C(C(=O)N2CCN(c3ccccn3)CC2)C1c1ccc(F)cc1 (stereo not given)	·	·	·	–	·	–
Nc1ccc(S(=O)(=O)N2CCCc3ccccc32)cc1	–	3.7	–	2.3	74	–
CC(=O)CC1(O)C(=O)N(CN2CCN(c3ccccc3)CC2)c2ccccc21 (stereo not given)	–	–	–	–	–	–
CCCn1c(SCc2nc3sc(C)c(C)c3c(=O)[nH]2)nc2ccccc2c1=O	66	–	–	–	–	·
O=C(Nc1cccc(O)c1)c1ccccc1	–	–	–	–	–	–
COC(=O)c1cc(CC(=O)c2ccc(O)cc2O)c(C)o1	54	–	–	–	94	·
